The source of these data is PubChem BioAssay (NCI).

This is part of a sample that, as a whole, favours compounds with a hit. Of some 83,000 tested, about 20% had one in any assay.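 Cell lines were cultured in 96-well plates, exposed to a single compound concentration, and assessed for percent growth 48 hours later.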 A number with no mark means an inactive call. Active and inactive are the calls of the source.

The assay concerns CCRF-CEM leukemia. The assay is described as follows: NCI-60 one-dose screen, 48 h (100 = growth as untreated, 0 = no growth, -100 = all killed). The conditions noted are these: 10 µM unless noted. As for the experimental part: Growth inhibition of the CCRF-CEM human tumor cell line is measured as a screen for anti-cancer activity. Cells are grown in 96 well plates and exposed to the test compound for 48 hours. Compounds are tested at a single concentration, which is 10^-5 M for most compounds. The reported endpoint is percent growth (GI% or GIPRCNT), where numbers from 0 - 100% represent growth inhibition, and numbers from -100% - 0 represent cell death. For example, a value of 40 represents 60% growth inhibition. A value of 0 means no net growth occurred over the course of the experiment. A value of -40 indicates 40% of cells at the beginning of the experiment died by the end of the experiment. A value of -100 means all cells are dead at the end of the experiment.
NCI-60 Human Tumor Cell Lines Screen was performed using the standard one-dose NCI protocol, which is described in more detail at https://dtp.cancer.gov/discovery_development/nci-60/default.htm.
Compounds with GIPRCNT values below 10 were considered active. Activity score was based on GIPRCNT using the following formula: […]
Score is 0 for GIPRCNT values of 100 or above, 50 for GIPRCNT values of 0, and 100 for GIPRCNT values of -100.
Turning to `CCN(CC)CCCN1C(=O)c2c(c(C)c3c(oc4ccc(O)cc43)c2C)C1=O`, the growth was -19.7% (active).

Take `CSc1nn2c(-c3ccc4ccccc4c3)ccnc2c1C#N`: the growth was 41%.

Regarding `C/C=C(\C)C(=O)N[C@H]1C(O)C[C@]2(C)C3CC[C@@]4(C)C(CC[C@@H]4C(C)N(C)C)C3CCC2C1O` (stereo not given in full), the growth is 14.6%. As to `Cc1cc2c(cc1C)N(C(=O)CCl)CC(=O)N2`, the growth was -19.9% (active). The figure for `N#Cc1cccc(C2C3=C(COC3=O)N(CCO)c3cc4c(cc32)CCC4)c1` (stereo not given) is 7.42% (active); for `COc1ccc(C2=NN(C(C)=O)C(c3cn(-c4ccccc4)nc3-c3ccc(Cl)cc3)C2)cc1` (stereo not given) it is 24%. To `O=P(O)(O)OCC1OC(n2cnc3c(NCc4ccco4)ncnc32)C(O)C1O` (stereo not given) belongs -31.5% (active); to `CN(CCCNC(=O)Cc1ccc2ccc3cccc4ccc1c2c34)CCCNc1cc(-c2ccc3ccccc3c2)nc2ccccc12`, -74.5% (active).

As for `NS(=O)(=O)c1ccc(C(=O)NN2C(=O)c3c(Br)c(Br)c(Br)c(Br)c3C2=O)cc1`, the growth is 101%. To `NC1(CO)COC(c2ccccc2)OC1` (stereo not given) belongs 99.4%; to `CCC1S/C(=N\N=C(\C)c2cc3cc(Cl)ccc3o2)N(c2ccccc2)C1=O` (stereo not given), -53.2% (active); to `COc1cc(OC)c2sc(-c3ccc(-n4cncc4-c4cc(OC)c(OC)c(OC)c4)cc3)nc2c1`, 56.6%.

With `CCOC(=O)CC1CSC(Nc2ccccc2)=N1` (stereo not given), the growth is 98.3%.

As to `Nc1c(C(=O)Nc2cccc(Cl)c2)sc2nc3c(cc12)CCCC3`, the growth is 87.1%. With `Cc1ccc(/C=C/C(=O)c2ccc(-n3cc(CN4CCN(c5cc6c(cc5F)c(=O)c(C(=O)O)cn6C5CC5)CC4)nn3)cc2)cc1`, the growth is 84.3%. The figure for `N#C/C(=C\C=C\c1ccc(-c2cc(Cl)ccc2Cl)o1)c1nc2ccccc2s1` is 91.8%; for `Cc1ccccc1Nc1cc(O)c2c(=O)cc(-c3ccccc3)oc2c1` it is 29.5%; for `CCn1cc(CNc2ccc(C(=O)Nc3cc4cc(OC)c(OC)cc4c(C)n3)cc2)cn1` it is 17.5%.

Turning to `C#CCn1cnc2cnc(Nc3cccc(NC(=O)C=C)c3)nc21`, the growth is 1.84% [6.25 µM] (active). `CC(=O)Oc1ccc(OC(C)=O)c2ccccc12`: the growth is -6.08% (active). To `CCOC(=O)c1c(C)c2c(n1Cc1ccccc1)CSCC2=O` belongs 10.5% [100 µM]; to `COc1ccc(C(=O)Cn2c(C(=O)c3ccc(Cl)cc3)nc3ccccc32)cc1`, 39.2%; to `O=[N+]([O-])c1ccc(-c2cn3nc(-c4c[nH]c5ccccc45)sc3n2)cc1`, 90.2%.

`CCCCCN(CCCCC)CC(O)c1cc(C)c2ccc3cc(C(C)C)ccc3c2c1` (stereo not given): the growth was -7.34% (active).

Take `CCCn1nc(C(=O)N(C)Cc2ccccc2)c2c1CCC(N1CCc3ccccc31)C2` (stereo not given): the growth is 96.6%. The figure for `N#Cc1c(-c2ccccc2)nc(SCc2nnc(-c3ccc(Cl)cc3)o2)[nH]c1=O` is 85.5%; for `CC1(C)[C@@H](O[C@@H]2OC[C@@H](O[C@@H]3O[C@H](CO)[C@@H](O)[C@H](O)[C@H]3O[C@@H]3OC[C@@H](O)[C@H](O)[C@H]3O)[C@H](O)[C@H]2O[C@@H]2O[C@H](CO)[C@@H](O)[C@H](O)[C@H]2O)CC[C@]2(C)[C@H]3CC[C@]45OC[C@@]6(CC[C@](C)(C=O)C[C@H]64)[C@H](O)C[C@@]5(C)[C@]3(C)CC[C@@H]12` it is -40.9% (active); for `O=C1Nc2c(C(=O)O)cccc2/C1=N/c1n[nH]c(=S)s1` it is 88.7%. The figure for `O=C(CI)NC(=O)NC(=O)NCc1ccccc1` is -23.8% (active); for `C#CC#CC#CC#CC#CC#CC#CC#CC[C@@H]1OC[C@@H](COC(=O)O[C@@H](C(=O)O[C@H]2C[C@@]3(O)[C@@H](OC(=O)c4ccccc4)[C@@H]4[C@]5(OC(C)=O)CO[C@@H]5C[C@H](O)[C@@]4(C)C(=O)[C@H](OC(C)=O)C(=C2C)C3(C)C)[C@@H](NC(=O)c2ccccc2)c2ccccc2)O1` it is 6.05% (active); for `CCOC(=O)/C=C1\S/C(=N\Nc2cc(=O)[nH]c3ccccc23)N(c2ccccc2)C1=O` it is 101%.

For the compound `CC1(C)C(N)=Nc2cc(OCCCN3Cc4ccccc4C3)c(OCC3CC3)cc21`, the growth is 19.1%.

As to `COC(=O)/C=C1/SC(=Nc2ccc([N+](=O)[O-])cc2)N(CCc2c[nH]c3ccc(O)cc23)C1=O`, the growth was 10.9%. Regarding `O=C1c2ccccc2C(=O)C1c1ccc(Br)cc1`, the growth was 75.6%. To `CCCCNc1cc(-c2cn[nH]c2-c2cc(C)cc(OC)c2)nc(-c2cccnc2)n1` belongs 84.7%. To `[2H]C([2H])([2H])Oc1ccc(F)cc1/C=C/C(=O)/C=C(/C=C/c1cc(F)ccc1OC([2H])([2H])[2H])OB(F)F` belongs 1.24% (active). To `S=C(c1ccc2c(c1)OCO2)N1CCN(c2cccc(Cl)c2)CC1` belongs 18.8%.

For `Cc1cc(Nc2ccc(C(=O)N3CCCC3)cc2)nc(NCCCNc2ccnc3cc(Cl)ccc23)n1`, the growth was 65.3%.

Take `CCN(CC)c1ccc(/C=N/NC(=O)Cc2ccc(Nc3ccnc(C(F)(F)F)c3)cc2)c(O)c1`: the growth was 9.9% (active).

As for `O=S(=O)(NCCNc1nccc(-c2c(-c3ccc(F)c(O)c3)nc3sccn23)n1)c1ccc(F)cc1`, the growth is 12.7%.
